PubChem BioAssay (EPA / NIEHS)
Records with an inconclusive call do not appear. Calls of active or inactive are those of the source. How the source made its calls, unless noted: active means hit-call score of the fitted dose curve at least 0.9, where 1 is the maximum; inconclusive means response in the unintended direction; inactive means score below 0.9.

Columns and labels:
[1] = target: Nuclear receptor subfamily 1 group I member 3 (Homo sapiens) (UniProt Q14994); assay: ATG_CAR_TRANS: Attagene TRANS-FACTORIAL HepG2 Assay for human Constitutive Androstane Receptor (CAR) (AID 2282969); settings: HepG2 Attagene TRANS-FACTORIAL CAR reporter;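 further: activators raise reporter mRNA above DMSO so AC50 marks induction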
Outline: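 Readout is reporter mRNA induction, quantified by fluorescent primer extension and capillary electrophoresis after RT-PCR. Cells were HepG2 transiently carrying chimeric NR-Gal4 constructs with GAL4-UAS reporters, treated for 24 h; activity scored upward from DMSO.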

[2] = target: Estrogen receptor (Homo sapiens) (UniProt P03372); assay: ATG_ERa_TRANS: Attagene TRANS-FACTORIAL HepG2 Assay for human Estrogen Receptor alpha (ERa) (AID 2282970); settings: HepG2 Attagene TRANS ERa GAL4 reporter, mRNA
Outline: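 Transactivation via ERa-Gal4 chimera in HepG2; 24 hour incubation; reporter mRNA detected by fluorescence RT-PCR and capillary electrophoresis.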

[3] = target: X-box-binding protein 1 (Homo sapiens) (UniProt P17861); assay: ATG_Xbp1_CIS: Attagene CIS-FACTORIAL HepG2 Assay for human X-box Binding Protein 1 (XBP1) (AID 2282972; active means hit-call score of the fitted dose curve at least 0.9, where 1 is the maximum; inactive means score below 0.9); settings: HepG2 XBP1 cis-element reporter, Attagene multiplex; actives raise or lower the signal
Outline: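 HepG2 cells transiently transfected with cis-regulated multiple reporter transcription units; endogenous transcription factor activity measured 24 hours after chemical dosing. Reporter mRNA quantified by RT-PCR, 6-FAM primer extension, HpaI digestion and capillary electrophoresis; bidirectional fitting versus DMSO.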

[4] = ATG_M_19_TRANS: Attagene TRANS-FACTORIAL HepG2 Assay for M19 Transcription Factor (Internal Marker) (AID 2282974); settings: HepG2 Attagene TRANS-FACTORIAL M19 internal marker reporter
Outline: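 HepG2 cells transiently transfected with multiple GAL4-UAS reporter transcription units were exposed to chemicals for 24 h. Reporter mRNA was read by RT-PCR, 6-FAM primer extension, HpaI digestion and capillary electrophoresis; gain of signal fitted relative to DMSO.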

[5] = target: Estrogen-related receptor gamma (Homo sapiens) (UniProt P62508); assay: ATG_ERRg_TRANS: Attagene TRANS-FACTORIAL HepG2 Assay for human Estrogen-Related Receptor gamma (ERRg) (AID 2282977); settings: HepG2 Attagene TRANS reporter, ERRg transactivation;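 further: hits increase reporter signal over DMSO so potencies reflect activators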
Outline: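 HepG2 cells transiently transfected with multiplexed GAL4-UAS reporter units driven by chimeric NR-Gal4 proteins; 24 h exposure. Reporter mRNA quantified by RT-PCR, fluorescent labelling, HpaI digestion and capillary electrophoresis; gain of signal vs DMSO.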

[6] = target: Bile acid receptor (Homo sapiens) (UniProt Q96RI1); assay: ATG_FXR_TRANS: Attagene TRANS-FACTORIAL HepG2 Assay for Farnesoid X Receptor (FXR) (AID 2282979); settings: HepG2 Attagene TRANS FXR-GAL4 reporter transcription;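 further: hits raise reporter mRNA above DMSO so AC50 marks FXR activation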
Outline: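 Chimeric FXR-GAL4 activity in transiently transfected human HepG2 liver cells is scored as induction of reporter mRNA after 24 h of dosing. Detection uses RT-PCR with fluorescent labelling and capillary electrophoresis, with DMSO serving as baseline.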

[7] = target: Nuclear receptor subfamily 4 group A member 2 (Homo sapiens) (UniProt P43354); assay: ATG_NURR1_TRANS: Attagene TRANS-FACTORIAL HepG2 Assay for human Nuclear Receptor Related Protein 1 (NURR1) (AID 2282985); settings: HepG2 Attagene TRANS reporter, mRNA readout
Outline: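 Transient transfection of HepG2, human liver cells, with multiple GAL4-UAS reporter transcription units. Cells dosed 24 h, RNA isolated, reverse-transcribed, PCR-amplified, FAM-labelled, HpaI-digested, sized by capillary electrophoresis. DMSO served as negative control.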

[8] = target: Transcriptional activator Myb (Homo sapiens) (UniProt P10242); assay: ATG_Myb_CIS: Attagene CIS-FACTORIAL HepG2 Assay for human Myeloblastosis (Myb) Proto-Oncogene Transcription Factor (AID 2282986; active means hit-call score of the fitted dose curve at least 0.9, where 1 is the maximum; inactive means score below 0.9); settings: HepG2 Attagene CIS-FACTORIAL Myb reporter transcription; actives raise or lower the signal
Outline: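 HepG2 cells were transiently transfected with cis-regulated multiple reporter transcription units reflecting endogenous Myb activity, then exposed to compound for 24 hours. Reporter mRNA was measured by RT-PCR with capillary electrophoresis; bidirectional fitting versus DMSO baseline.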

[9] = target: Nuclear respiratory factor 1 (Homo sapiens) (UniProt Q16656); assay: ATG_NRF1_CIS: Attagene CIS-FACTORIAL HepG2 Assay for human Nuclear Respiratory Factor 1 (NRF1) Orphan Gene (AID 2282987; active means hit-call score of the fitted dose curve at least 0.9, where 1 is the maximum; inactive means score below 0.9); settings: HepG2 NRF1 cis-element reporter, Attagene multiplex; actives raise or lower the signal
Outline: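 HepG2 cells transiently transfected with multiple reporter transcription units under cis-regulatory promoter control, so endogenous transcription-factor activity is read. After 24 h compound exposure, reporter mRNA quantified by RT-PCR, fluorescent labelling, HpaI digestion and capillary electrophoresis; bidirectional fitting versus DMSO.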

[10] = ATG_NFI_CIS: Attagene CIS-FACTORIAL HepG2 Assay for human Nuclear Factor I (NFI) (AID 2282989; active means hit-call score of the fitted dose curve at least 0.9, where 1 is the maximum; inactive means score below 0.9); settings: HepG2 cis-regulatory reporter, NFI response element transcription; actives raise or lower the signal
Outline: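 Reporter transcription driven by endogenous transcription factors in HepG2 cells; 24 h treatment. Quantitation by labelled RT-PCR fragments on capillary electrophoresis, gain- or loss-of-signal relative to DMSO.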

[11] = target: Myc proto-oncogene protein (Homo sapiens) (UniProt P01106); assay: ATG_Myc_CIS: Attagene CIS-FACTORIAL HepG2 Assay for human Myelocytomatosis (Myc) Proto-Oncogene Transcription Factor (AID 2282990; active means hit-call score of the fitted dose curve at least 0.9, where 1 is the maximum; inactive means score below 0.9); settings: HepG2, Attagene cis-reporter transcription factor activity; actives raise or lower the signal
Outline: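 After 24 h chemical treatment of HepG2 cells carrying multiplexed cis-regulated reporter constructs, reporter transcripts quantified by RT-PCR and capillary electrophoresis of fluorescent fragments. Gain or loss fitted against DMSO baseline.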

[12] = target: Steroid hormone receptor ERR1 (Homo sapiens) (UniProt P11474); assay: ATG_ERRa_TRANS: Attagene TRANS-FACTORIAL HepG2 Assay for human Estrogen-Related Receptor alpha (ERRa) (AID 2282971); settings: HepG2 Attagene TRANS reporter, ERRa transactivation
Outline: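 HepG2 cells were transiently transfected with multiple GAL4-UAS reporter units, then dosed with compound for 24 h. Total RNA was reverse-transcribed, reporter cDNA PCR-amplified and fluorescently labelled, and fragments resolved by capillary electrophoresis; induction was compared with DMSO.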

[13] = target: Androgen receptor (Homo sapiens) (UniProt P10275); assay: ATG_AR_TRANS: Attagene TRANS-FACTORIAL HepG2 Assay for human Androgen Receptor (AR) (AID 2282973); settings: HepG2 Attagene TRANS-FACTORIAL AR reporter transcription
Outline: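 Transfected HepG2, 24 h treatment, chimeric NR-Gal4 driving GAL4-UAS reporters. mRNA induction by RT-PCR/capillary electrophoresis fluorescence; DMSO as negative control and baseline.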

[14] = target: Oxysterols receptor LXR-beta (Homo sapiens) (UniProt P55055); assay: ATG_LXRb_TRANS: Attagene TRANS-FACTORIAL HepG2 Assay for human Liver X Receptor beta (LXRb) (AID 2282981); settings: HepG2 Attagene TRANS GAL4-LXRb reporter, mRNA
Outline: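 Transient transfection HepG2 (multiplexed RTUs, GAL4-UAS); NR-Gal4 chimera; 24 h exposure; RNA → RT-PCR → 6-FAM primer extension → HpaI → CE; increase vs DMSO.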

[15] = ATG_M_32_TRANS: Attagene TRANS-FACTORIAL HepG2 Assay for M32 Transcription Factor (Internal Marker) (AID 2282984); settings: HepG2 Attagene TRANS M32 internal marker reporter;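 further: transcript level of a background control reporter unit measured by RT-PCR and capillary electrophoresis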
Outline: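 Measures reporter mRNA induction in human HepG2 liver cells after 24 h chemical treatment. Transcripts from transiently transfected GAL4-UAS reporter units are amplified, fluorescently labelled and sized by capillary electrophoresis; gain of signal relative to DMSO.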

[16] = target: Glucocorticoid receptor (Homo sapiens) (UniProt P04150); assay: ATG_GR_TRANS: Attagene TRANS-FACTORIAL HepG2 Assay for human Glucocorticoid Receptor (GR) (AID 2282978); settings: HepG2 Attagene TRANS GR reporter, mRNA transcription;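 further: activators score as hits since higher reporter transcript over DMSO is fitted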
Outline: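 HepG2 cells transiently transfected with multiplexed reporter units in which chimeric NR-GAL4 proteins drive GAL4-UAS reporters; 24 h compound exposure. Reporter mRNA measured by RT-PCR, 6-FAM labelling, HpaI digestion and capillary electrophoresis; gain-of-signal fitted versus DMSO.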

[17] = ATG_GAL4_TRANS: Attagene TRANS-FACTORIAL HepG2 Assay for GAL4 (Internal Marker) (AID 2282976); settings: HepG2 Attagene TRANS GAL4 internal marker reporter
Outline: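 Fluorescence from capillary electrophoresis of labelled RT-PCR products quantifies reporter mRNA induction after 24 h dosing of HepG2 cells carrying transfected GAL4-UAS reporter transcription units. Vehicle DMSO serves as baseline.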

[18] = target: Oxysterols receptor LXR-alpha (Homo sapiens) (UniProt Q13133); assay: ATG_LXRa_TRANS: Attagene TRANS-FACTORIAL HepG2 Assay for human Liver X Receptor alpha (LXRa) (AID 2282980); settings: HepG2 Attagene TRANS reporter, LXRa transactivation
Outline: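 Transient HepG2 transfectants, 24 h dosing, RT-PCR/CE mRNA reporter quantitation; gain-of-signal vs DMSO.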

[19] = ATG_M_06_TRANS: Attagene TRANS-FACTORIAL HepG2 Assay for M06 Transcription Factor (Internal Marker) (AID 2282983); settings: HepG2 Attagene TRANS M06 internal marker reporter;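 further: reporter transcript level by RT-PCR then capillary electrophoresis fluorescence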
Outline: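 Measured by capillary electrophoresis of fluorescently labelled RT-PCR products, this endpoint reflects reporter mRNA in HepG2 cells harbouring exogenous NR-GAL4 reporter constructs after 24 h exposure, with DMSO as baseline.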

[20] = target: Hepatocyte nuclear factor 4-alpha (Homo sapiens) (UniProt P41235); assay: ATG_HNF4a_TRANS: Attagene TRANS-FACTORIAL HepG2 Assay for human Hepatocyte Nuclear Factor 4 alpha (HNF4a) (AID 2282982); settings: HepG2 HNF4a transactivation reporter, mRNA readout
Outline: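 Readout is fluorescent reporter-transcript fragments resolved by capillary electrophoresis after RT-PCR from HepG2 cells dosed for 24 h. Cells carried transfected GAL4-UAS reporter constructs measuring exogenous NR-GAL4 chimera activity; DMSO served as baseline.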

Measured: AC50

Sequence of Oxysterols receptor LXR-beta (Homo sapiens) (P55055 whole entry, looked up, the tested form may be a part): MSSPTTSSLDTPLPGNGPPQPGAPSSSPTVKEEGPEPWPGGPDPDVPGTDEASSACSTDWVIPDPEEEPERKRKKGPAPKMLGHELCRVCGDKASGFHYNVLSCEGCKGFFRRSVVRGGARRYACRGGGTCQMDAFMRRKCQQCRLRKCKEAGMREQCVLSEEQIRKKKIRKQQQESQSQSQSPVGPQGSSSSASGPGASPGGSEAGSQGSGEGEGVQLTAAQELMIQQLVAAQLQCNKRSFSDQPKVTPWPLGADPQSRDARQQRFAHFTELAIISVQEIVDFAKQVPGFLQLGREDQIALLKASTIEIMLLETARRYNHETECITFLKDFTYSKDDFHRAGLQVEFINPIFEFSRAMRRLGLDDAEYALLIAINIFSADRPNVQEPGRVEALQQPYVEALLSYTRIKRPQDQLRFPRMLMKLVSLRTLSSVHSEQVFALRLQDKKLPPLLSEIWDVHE
Sequence of X-box-binding protein 1 (Homo sapiens) (P17861 whole entry, looked up): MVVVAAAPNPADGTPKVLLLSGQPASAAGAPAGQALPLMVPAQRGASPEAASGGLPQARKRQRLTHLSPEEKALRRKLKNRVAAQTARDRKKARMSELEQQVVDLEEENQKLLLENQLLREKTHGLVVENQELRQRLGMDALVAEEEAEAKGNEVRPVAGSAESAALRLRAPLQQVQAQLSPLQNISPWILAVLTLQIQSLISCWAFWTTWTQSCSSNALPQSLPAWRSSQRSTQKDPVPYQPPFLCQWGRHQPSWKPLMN
Sequence of Nuclear receptor subfamily 4 group A member 2 (Homo sapiens) (P43354 whole entry, looked up, the tested form may be a part): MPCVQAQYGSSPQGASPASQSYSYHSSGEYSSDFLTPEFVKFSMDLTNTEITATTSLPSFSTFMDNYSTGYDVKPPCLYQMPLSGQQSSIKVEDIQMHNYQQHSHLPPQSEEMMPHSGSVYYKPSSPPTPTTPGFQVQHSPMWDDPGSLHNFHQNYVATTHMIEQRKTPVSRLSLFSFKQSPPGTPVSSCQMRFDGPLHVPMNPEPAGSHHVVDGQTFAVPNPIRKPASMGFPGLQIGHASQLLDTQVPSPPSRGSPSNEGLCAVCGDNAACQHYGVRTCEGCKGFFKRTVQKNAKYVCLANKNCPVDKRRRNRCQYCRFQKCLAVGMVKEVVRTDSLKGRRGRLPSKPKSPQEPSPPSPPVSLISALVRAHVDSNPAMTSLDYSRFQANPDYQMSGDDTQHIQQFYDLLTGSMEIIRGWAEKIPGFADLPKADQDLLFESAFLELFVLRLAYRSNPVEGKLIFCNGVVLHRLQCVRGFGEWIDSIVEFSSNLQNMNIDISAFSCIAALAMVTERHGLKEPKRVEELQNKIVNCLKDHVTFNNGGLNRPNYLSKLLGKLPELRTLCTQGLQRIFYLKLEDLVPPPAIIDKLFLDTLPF
Sequence of Myc proto-oncogene protein (Homo sapiens) (P01106 whole entry, looked up, the tested form may be a part): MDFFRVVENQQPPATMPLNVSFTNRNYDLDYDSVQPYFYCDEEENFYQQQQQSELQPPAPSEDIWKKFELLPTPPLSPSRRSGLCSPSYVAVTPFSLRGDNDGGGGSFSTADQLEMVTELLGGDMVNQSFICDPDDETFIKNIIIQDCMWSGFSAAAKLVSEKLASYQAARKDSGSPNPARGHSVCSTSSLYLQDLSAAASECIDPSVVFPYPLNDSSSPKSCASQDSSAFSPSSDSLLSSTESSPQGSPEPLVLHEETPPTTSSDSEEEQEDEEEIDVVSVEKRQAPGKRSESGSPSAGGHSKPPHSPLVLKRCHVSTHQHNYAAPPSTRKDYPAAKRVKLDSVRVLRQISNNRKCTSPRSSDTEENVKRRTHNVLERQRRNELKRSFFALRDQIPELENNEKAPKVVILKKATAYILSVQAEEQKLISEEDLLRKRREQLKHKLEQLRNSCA
Sequence of Nuclear receptor subfamily 1 group I member 3 (Homo sapiens) (Q14994 whole entry, looked up, the tested form may be a part): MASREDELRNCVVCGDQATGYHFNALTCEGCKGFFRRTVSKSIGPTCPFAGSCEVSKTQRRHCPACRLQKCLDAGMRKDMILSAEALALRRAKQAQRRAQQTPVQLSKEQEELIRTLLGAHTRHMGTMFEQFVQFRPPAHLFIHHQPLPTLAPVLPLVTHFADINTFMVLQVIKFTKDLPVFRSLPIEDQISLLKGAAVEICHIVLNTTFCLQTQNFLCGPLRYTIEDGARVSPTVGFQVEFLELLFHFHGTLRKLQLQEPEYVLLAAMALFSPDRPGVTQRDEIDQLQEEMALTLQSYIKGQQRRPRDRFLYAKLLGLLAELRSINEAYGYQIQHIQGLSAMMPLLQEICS
Sequence of Nuclear respiratory factor 1 (Homo sapiens) (Q16656 whole entry, looked up): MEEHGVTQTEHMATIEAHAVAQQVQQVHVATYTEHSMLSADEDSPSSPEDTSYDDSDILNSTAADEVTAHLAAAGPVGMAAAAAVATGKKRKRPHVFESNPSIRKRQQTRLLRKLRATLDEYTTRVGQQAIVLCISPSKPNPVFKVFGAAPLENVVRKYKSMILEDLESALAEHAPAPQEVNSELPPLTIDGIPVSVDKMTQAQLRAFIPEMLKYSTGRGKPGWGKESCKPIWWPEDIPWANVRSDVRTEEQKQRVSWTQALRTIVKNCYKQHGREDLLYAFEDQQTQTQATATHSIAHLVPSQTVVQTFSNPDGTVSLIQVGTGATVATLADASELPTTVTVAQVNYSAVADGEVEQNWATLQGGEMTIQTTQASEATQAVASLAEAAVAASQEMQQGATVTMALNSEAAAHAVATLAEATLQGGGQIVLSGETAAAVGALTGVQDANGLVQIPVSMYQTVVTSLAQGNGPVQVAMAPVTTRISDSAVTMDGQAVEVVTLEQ
Sequence of Bile acid receptor (Homo sapiens) (Q96RI1 whole entry, looked up, the tested form may be a part): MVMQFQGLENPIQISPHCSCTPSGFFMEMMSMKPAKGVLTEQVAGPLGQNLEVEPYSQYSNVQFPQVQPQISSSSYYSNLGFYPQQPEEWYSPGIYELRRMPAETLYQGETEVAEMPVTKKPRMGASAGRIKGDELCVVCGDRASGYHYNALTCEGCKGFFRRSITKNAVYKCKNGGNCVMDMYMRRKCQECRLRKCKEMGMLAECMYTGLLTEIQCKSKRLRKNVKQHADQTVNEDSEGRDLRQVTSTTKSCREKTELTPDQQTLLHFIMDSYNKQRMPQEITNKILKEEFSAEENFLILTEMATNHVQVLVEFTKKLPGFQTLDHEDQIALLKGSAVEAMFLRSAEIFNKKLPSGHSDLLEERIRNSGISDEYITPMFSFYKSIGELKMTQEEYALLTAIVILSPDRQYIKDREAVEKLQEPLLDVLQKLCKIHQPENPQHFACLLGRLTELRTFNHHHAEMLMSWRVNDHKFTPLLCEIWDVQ
Sequence of Glucocorticoid receptor (Homo sapiens) (P04150 whole entry, looked up, the tested form may be a part): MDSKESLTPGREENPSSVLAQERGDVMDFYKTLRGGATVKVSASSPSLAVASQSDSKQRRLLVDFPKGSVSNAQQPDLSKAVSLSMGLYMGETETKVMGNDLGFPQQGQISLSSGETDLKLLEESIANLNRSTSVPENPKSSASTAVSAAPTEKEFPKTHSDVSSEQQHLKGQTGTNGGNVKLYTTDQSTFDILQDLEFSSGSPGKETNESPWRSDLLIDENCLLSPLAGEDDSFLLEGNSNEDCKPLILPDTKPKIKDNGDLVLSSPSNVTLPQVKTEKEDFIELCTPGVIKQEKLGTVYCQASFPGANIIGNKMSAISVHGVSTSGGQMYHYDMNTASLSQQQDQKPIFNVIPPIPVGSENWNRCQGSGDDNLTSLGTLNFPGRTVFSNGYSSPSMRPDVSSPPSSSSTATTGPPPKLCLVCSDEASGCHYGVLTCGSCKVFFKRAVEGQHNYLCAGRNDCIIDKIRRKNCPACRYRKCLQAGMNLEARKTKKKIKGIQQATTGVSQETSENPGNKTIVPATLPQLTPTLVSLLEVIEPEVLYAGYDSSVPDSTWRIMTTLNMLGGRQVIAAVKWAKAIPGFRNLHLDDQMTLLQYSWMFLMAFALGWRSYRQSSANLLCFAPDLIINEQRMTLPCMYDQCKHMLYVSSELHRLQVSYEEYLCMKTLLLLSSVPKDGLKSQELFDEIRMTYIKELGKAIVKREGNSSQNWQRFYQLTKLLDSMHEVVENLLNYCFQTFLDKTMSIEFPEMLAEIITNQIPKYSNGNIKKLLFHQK
Sequence of Estrogen receptor (Homo sapiens) (P03372 whole entry, looked up, the tested form may be a part): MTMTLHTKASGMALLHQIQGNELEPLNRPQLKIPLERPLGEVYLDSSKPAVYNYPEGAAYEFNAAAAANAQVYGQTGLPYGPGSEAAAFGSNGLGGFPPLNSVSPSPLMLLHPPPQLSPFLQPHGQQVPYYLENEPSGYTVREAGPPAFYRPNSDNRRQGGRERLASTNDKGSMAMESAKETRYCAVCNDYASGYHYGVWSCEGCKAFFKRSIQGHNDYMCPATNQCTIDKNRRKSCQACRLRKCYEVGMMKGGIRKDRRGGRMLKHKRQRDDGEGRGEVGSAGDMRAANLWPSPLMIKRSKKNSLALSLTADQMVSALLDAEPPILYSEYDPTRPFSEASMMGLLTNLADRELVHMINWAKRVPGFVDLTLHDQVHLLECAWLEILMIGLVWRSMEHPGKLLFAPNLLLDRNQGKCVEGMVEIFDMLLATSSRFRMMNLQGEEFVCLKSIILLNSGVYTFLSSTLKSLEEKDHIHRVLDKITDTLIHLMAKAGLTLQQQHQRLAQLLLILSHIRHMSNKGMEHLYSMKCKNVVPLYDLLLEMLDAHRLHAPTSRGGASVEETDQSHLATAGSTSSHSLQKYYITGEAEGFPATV
Sequence of Steroid hormone receptor ERR1 (Homo sapiens) (P11474 whole entry, looked up, the tested form may be a part): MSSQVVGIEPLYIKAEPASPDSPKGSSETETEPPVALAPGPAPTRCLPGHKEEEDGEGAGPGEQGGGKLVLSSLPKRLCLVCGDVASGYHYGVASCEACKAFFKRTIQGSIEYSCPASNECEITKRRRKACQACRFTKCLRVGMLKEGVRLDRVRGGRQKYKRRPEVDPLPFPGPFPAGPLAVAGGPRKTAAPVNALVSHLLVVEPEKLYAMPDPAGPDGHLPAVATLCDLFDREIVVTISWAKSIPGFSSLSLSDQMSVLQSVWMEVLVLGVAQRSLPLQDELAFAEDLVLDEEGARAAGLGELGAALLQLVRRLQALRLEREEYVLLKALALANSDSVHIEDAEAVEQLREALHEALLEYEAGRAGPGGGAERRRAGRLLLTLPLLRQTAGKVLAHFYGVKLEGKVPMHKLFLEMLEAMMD

CCCSP(=S)(OCC)Oc1ccc(SC)cc1 (stereo not drawn)
inactive: [1] | [3] | [4] | [5] | [6] | [7] | [8] | [9] | [10] | [11]
active: [2] 4.92 µM

O=C(Cl)OCCOCCOC(=O)Cl
inactive: [1] | [2] | [12] | [3] | [13] | [4] | [14] | [15] | [8] | [10]

Cc1ccccc1OP(=O)(Oc1ccccc1C)Oc1ccccc1C
active: [2] 1.3 µM | [3] 56.1 µM | [7] 26.7 µM
not listed: [5] | [9] | [17] | [18] | [19] | [20]
inactive: all other assays above

CCOP(=S)(OCC)SCSc1cc(Cl)ccc1Cl
inactive: [1] | [2] | [3] | [4] | [17] | [16] | [14] | [15] | [8] | [9] | [10]

CCCSP(=S)(OCC)Oc1ccc(Cl)cc1Cl (stereo not drawn)
active: [2] 2.91 µM
not listed: [4] | [5] | [6] | [13] | [14] | [17] | [20]
inactive: all other assays above

CC(C)(C)c1ccc(CCOc2ncnc3ccccc23)cc1
inactive: [1] | [2] | [3] | [4] | [6] | [14] | [15] | [8] | [10] | [11]

c1csc(-c2ccc(-c3cccs3)s2)c1
active: [1] 6.62 µM | [2] 4.23 µM | [3] 2.54 µM | [7] 3.59 µM
not listed: [5] | [12] | [13] | [16] | [17] | [19]
inactive: all other assays above

CC(C)=CC1C(C(=O)OCc2cccc(Oc3ccccc3)c2)C1(C)C (stereo not drawn)
active: [2] 12.8 µM
not listed: [7] | [13] | [14] | [16] | [18] | [19] | [20]
inactive: all other assays above

CCOC(=O)CCN(SN(C)C(=O)Oc1cccc2c1OC(C)(C)C2)C(C)C
active: [7] 157 µM
not listed: [4] | [5] | [13] | [14] | [16] | [17] | [18] | [19]
inactive: all other assays above

OC[C@@H](O)[C@H]1O[C@@H]2O[C@H](C(Cl)(Cl)Cl)O[C@@H]2[C@H]1O
inactive: [1] | [2] | [12] | [3] | [17] | [19] | [15] | [8] | [9] | [10]
